The campaign covered roughly 400,000 compounds. About 2,100 (0.53%) were called active. Roughly 14% stayed inconclusive and do not appear here. The rule behind the calls is not given here. This excerpt belongs to a sample that is enriched for actives.

For the experiment, the target named is Ataxin-2 (Homo sapiens) (UniProt Q99700). The experiment is described as follows: qHTS for Inhibitors of ATXN expression. The format is functional. For orientation: In qHTS, concentration-response curves come from the screen itself.
Ataxin-2 (Homo sapiens), sequence (Q99700 whole entry): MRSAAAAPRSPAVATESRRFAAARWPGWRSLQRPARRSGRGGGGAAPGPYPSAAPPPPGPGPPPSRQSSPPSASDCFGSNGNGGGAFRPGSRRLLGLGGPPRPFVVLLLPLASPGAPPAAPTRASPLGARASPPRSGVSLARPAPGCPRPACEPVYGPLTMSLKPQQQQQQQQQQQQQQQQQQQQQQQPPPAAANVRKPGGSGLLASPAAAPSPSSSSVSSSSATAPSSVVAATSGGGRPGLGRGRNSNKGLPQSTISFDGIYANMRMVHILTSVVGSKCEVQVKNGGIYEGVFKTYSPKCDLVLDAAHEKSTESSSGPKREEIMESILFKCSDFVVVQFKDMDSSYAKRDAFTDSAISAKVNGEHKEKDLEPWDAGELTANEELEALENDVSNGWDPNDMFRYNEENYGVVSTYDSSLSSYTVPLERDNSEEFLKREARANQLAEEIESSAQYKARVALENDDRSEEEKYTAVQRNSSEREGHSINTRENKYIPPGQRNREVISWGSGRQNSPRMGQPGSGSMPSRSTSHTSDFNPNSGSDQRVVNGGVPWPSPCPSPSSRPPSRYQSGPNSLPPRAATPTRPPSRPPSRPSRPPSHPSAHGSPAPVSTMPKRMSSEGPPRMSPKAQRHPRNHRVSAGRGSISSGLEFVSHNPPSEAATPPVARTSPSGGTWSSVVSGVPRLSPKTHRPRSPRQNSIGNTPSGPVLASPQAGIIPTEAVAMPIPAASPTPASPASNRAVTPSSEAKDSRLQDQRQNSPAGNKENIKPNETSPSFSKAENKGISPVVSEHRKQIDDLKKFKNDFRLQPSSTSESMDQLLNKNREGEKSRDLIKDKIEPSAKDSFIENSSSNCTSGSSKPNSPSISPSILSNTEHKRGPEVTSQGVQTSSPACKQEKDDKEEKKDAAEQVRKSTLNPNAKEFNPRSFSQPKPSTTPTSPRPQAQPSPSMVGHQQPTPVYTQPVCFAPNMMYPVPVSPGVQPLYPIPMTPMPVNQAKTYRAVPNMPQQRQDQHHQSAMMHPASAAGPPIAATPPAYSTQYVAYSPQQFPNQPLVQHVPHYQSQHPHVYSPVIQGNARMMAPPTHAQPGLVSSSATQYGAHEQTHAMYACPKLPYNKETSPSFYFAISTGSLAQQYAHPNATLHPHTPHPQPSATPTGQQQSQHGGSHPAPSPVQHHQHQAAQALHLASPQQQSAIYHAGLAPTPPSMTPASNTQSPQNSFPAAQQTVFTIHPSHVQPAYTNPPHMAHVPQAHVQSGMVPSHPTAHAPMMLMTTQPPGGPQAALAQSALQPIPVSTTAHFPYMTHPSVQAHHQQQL
Turning to `COc1cc(OC)c(N2CC(C(=O)Nc3cccc(C(=O)NC4CC4)c3)CC2=O)cc1Cl` (centres undefined), the Potency entry was “inactive”.
On to `COc1cc(/C=C(\C#N)c2ccccn2)ccc1OCc1ccccc1`, for which the Potency result was “inactive”.
For `COc1ccc(-n2cc(-c3ccccc3)c3c(NCCCN4CCOCC4)ncnc32)cc1`, the Potency entry is “inactive”.
For `COCCn1c2nc(=O)n(-c3ccccc3)c(=O)c-2nc2ccccc21`, the Potency result was “inactive”.
The result for `CC(=O)N1CCCc2cc(S(=O)(=O)N3CCCC(C(=O)N4CCN(c5cccc(Cl)c5)CC4)C3)ccc21` (centres undefined) reads 39.8 µM (active); that for `Cc1ccc(/C=N/N2CCCCC2)o1`, “inactive”; that for `OCCC1CN(C2CCN(c3ccccc3F)CC2)CCN1Cc1ccccc1` (centres undefined), “inactive”.
With `CC(=O)Nc1scc(C)c1-c1nc2ccccc2s1` the entry was “inactive”; with `COc1cccc(-c2cc(C(=O)N/N=C/c3cccc(OC)c3OC)c3ccccc3n2)c1`, “inactive”; with `C=CCN(CC=C)C(=S)NC(=O)c1ccc(-c2ccccc2)cc1`, 25.1 µM (active).
The result for `Cc1cc2c(cc1C)NC(CC(=O)Nc1ccccc1SC(F)(F)F)C(=O)N2` (centres undefined) reads “inactive”; that for `COCCNC(=O)c1c(N)n(-c2cccc(C)c2)c2nc3ccccc3nc12`, “inactive”.
On to `COc1ccc(C2=NN(c3ccccc3)C(c3cn(CCC(=O)O)nc3-c3ccccc3)C2)cc1` (centres undefined), for which the Potency result was “inactive”.
The result for `Cc1ccc(C(=O)C(C(=O)/C=C/c2ccccc2)=C2SCCCS2)cc1` reads 25.1 µM (active).
The result for `CCCCCCc1cc2cc(-c3nnc(-c4ccccc4O)o3)c(=O)oc2cc1O` reads “inactive”; that for `CCOC(=O)/C=c1\s/c(=C\c2ccc3cc(OC)ccc3c2)c(=O)n1CC(=O)NCc1ccc2c(c1)OCO2`, “inactive”; that for `Cc1ccccc1N=C(S)NNC(=O)c1cccc(Br)c1`, “inactive”.
As for `CC1CCCN(C(=S)SCC(=O)c2cc(Br)cc(Br)c2O)C1` (centres undefined), the Potency result is “inactive”.
The result for `Cn1c2ccccc2c(=O)c2c(=O)n(C3CCCCCC3)c(C3CCCCC3)nc21` reads “inactive”; that for `Cc1ccc(NC(=O)C2CCC(C(C)(C)C)CC2)cc1S(=O)(=O)N1CCOCC1` (centres undefined), 31.6 µM (active); that for `O=C(O)c1ccc(NC2=C/C(=N/S(=O)(=O)c3cccs3)c3ccccc3C2=O)cc1`, 22.4 µM (active).
The result for `COCc1c(C(=O)N2CCC(N3CCCCC3)CC2)cnn1-c1ncc(C)c(-c2cccs2)n1` reads “inactive”; that for `COc1ccc(C2=CC(c3ccccc3Cl)n3nc(-c4ccc(C)cc4)nc3N2)cc1` (centres undefined), “inactive”; that for `CN(C)c1ccc(/C=C/C(=O)c2ccc3c(c2)OCO3)cc1`, “inactive”.
The result for `CC(C)NC(=O)Cn1cc(C(=O)C2CC2)c2ccccc21` reads “inactive”; that for `Cc1csc(NC(=O)c2c(-c3ccccc3)noc2C)n1`, “inactive”.
On to `CC(=O)c1ccc(N2C(=O)[C@@H]3[C@H](C2=O)[C@H]2c4ccccc4C=NN2[C@@H]3C(C)=O)cc1`, for which the Potency entry is “inactive”.
The result for `CSc1nn(Cc2ccc(Cl)cc2)c(N(C(C)=O)C(C)=O)c1S(=O)(=O)c1ccccc1` reads 25.1 µM (active); that for `CC(C)OC(=O)c1ccc(NCc2cc(O)ccc2O)cc1`, 29.9 µM (active).

The record behind these values is ChEMBL document CHEMBL1201862, “PubChem BioAssay data set” (2004).
